# This excerpt belongs to a sample that is enriched for hits.
# Pf Dd2 growth – inhibitors of Plasmodium falciparum Dd2 growth; 120,000 tested, 4.3% active; P. falciparum Dd2 growth, SYBR Green, 72 h; Potency, µM (highest dose often 28.9 µM), without a hit: top-dose activity, negative = inhibition, hits mostly inhibitors; active means well fitted inhibition curve with a large enough effect;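 further: plate controls were DMSO vehicle for no effect and reference drug for full effect; nearly all actives have a fitted effect of over 65% in size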
#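 Readout: SYBR Green fluorescence, 485 nm excitation, 535 nm emission, after ~16 h lysis at 37C. Before that, Dd2-infected red cells (2.5% hematocrit) grew 72 h with compound, 29 uM top final concentration.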
# Active calls of the source: *; i = inactive; [ ] = remark or other dose. Potency means the concentration at half of the fitted maximal effect.
SMILES,Pf Dd2 growth
CN(C(=O)C1CC1)C1CCc2ccccc21 (stereo not given),-12%[44.1 µM]
CC(C)CCNc1nc(Nc2ccccc2)c2cnn(C)c2n1,10µM*
CC(=O)N1CCN(c2cc(-c3noc([C@@H]4CCCN4Cc4ccccc4C)n3)ccn2)CC1,13µM*
Cc1ccccc1Nc1c(-c2cccc(Cl)c2)nc2ncccn12,-3%
Cc1ccc(S(=O)(=O)Nc2nc3n(n2)C(c2ccc(F)cc2)C=C(c2ccccc2)N3)cc1 (stereo not given),-30%
Cc1ccc(C)c(NC(=O)N2CC=C(c3c[nH]c4ccccc34)CC2)c1,4µM*
COc1cc(CNC(=O)c2nc3nc(-c4ccccc4)c(Cl)cc3n2C)cc(OC)c1,8.9µM*
Cc1nnc(-c2cc(-c3cccc(O)c3)ccn2)n1CCc1ccccc1,i
COc1ccc(-c2cn3c(n2)CO[C@@H](CNS(=O)(=O)c2ccc(C)cc2)C3)cc1,13µM*
CCOC(=O)N1CCc2c(sc(NCc3ccc(N(C)C)cc3)c2C(=O)Nc2ccc(OC)cc2)C1,11µM*
CCCNC(=O)NC[C@H]1O[C@@H]2C[C@@H](CC(=O)NCc3cnn(C)c3)O[C@@H]2[C@@H]1O,-21%[44.1 µM]
CC1=C[C@@H](CNC(=O)C(C)(C)C)[C@H](C(C)C)C[C@H]1CC(=O)N1CCN(c2ccccn2)CC1,-6%
O=C([C@@H]1C[C@H](Oc2cccnc2)CN1)N1CCOCC1,-14%
CCC1=NS(=O)(=O)c2cc(NC(=O)C3CC3)ccc2N1CCOC,-16%
COc1cccc(C(=O)N2CC(c3nnc(C(C)C)o3)C3(CCOCC3)C2)c1OC (stereo not given),-16%
CCOC(=O)C1CCN(C(=O)c2cc(Cn3nc(C)cc3C)[nH]n2)CC1,-18%
O=C(c1cnccn1)N1C[C@@H]2OCC(=O)N(CC3CC3)[C@@H]2C1,21%[44.1 µM]
Cc1ccc(CSc2nc3ccncc3n2Cc2nc(-c3ccccc3C)oc2C)cc1,11%
COc1ccc(N(C)C(=O)c2cc3c(s2)-c2ccccc2OC3)cc1,-4%
COc1ccc(CN2CC(Oc3ccc4c(c3)OCO4)C2)cc1,-2%
Cc1ccc(C(=O)NCC(c2ccc3c(c2)OCO3)N2CCN(c3ccc(F)cc3)CC2)cc1 (stereo not given),13µM*
O=C(NC1CCCN(c2cc(-c3ccc(F)cc3)[nH]n2)C1)C1CCCCC1 (stereo not given),i
C#CCNC(=O)c1nc(-c2ccsc2)c2cnccn12,-11%[44.1 µM]
COc1ccc(-c2cnc3n[nH]c(-c4ccc(F)cc4C)c3n2)cc1OC,-21%[44.1 µM]
Cc1ccc(C(=O)N2CC3CC(C2)[C@H]2CCCC(=O)N2C3)cn1 (stereo not given in full),11%
SMILES,Pf Dd2 growth
CCC(CC)C(=O)Nc1ccc([C@@H](O)[C@H]2COCC(=O)N2)cc1,8%[44.1 µM]
COc1ccc(OC)c(C(=O)CN2C(=O)N(c3cc(C)cc(C)c3)S(=O)(=O)c3ccccc32)c1,10µM*
CCOc1cc(=O)n2c(c1C(=O)Nc1ccc(C)cc1Cl)CCCC2,44%
Cc1cc(CN(C)C(=O)[C@H]2C[C@@H](C(=O)O)N(C)[C@H]2c2cccc(F)c2F)on1,9%
COc1cccc(C2=CC(c3ccccc3F)n3c(nc4ccccc43)N2)c1 (stereo not given),11%
COC(=O)c1ccc(OCC2c3cc(OC)c(OC)cc3CCN2C(=O)Cc2ccc(OC)cc2)cc1 (stereo not given),10µM*
O=c1[nH]c(C2CCN(CC3CCCC3)CC2)nc2ccc(F)cc12,-6%
CCc1ccc(NC(=O)c2cc(S(=O)(=O)N3CCCCC3)c[nH]2)cc1,10%
CCOc1ccc2c(n1)CCN(C(=O)c1ccc(OC)cc1)C2,-8%
CC1=NOC2(CCN([S+](=O)([O-])c3ccccc3)C2)C1 (stereo not given),-7%[44.1 µM]
COc1ccc(CN2C(=O)[C@@H]3C[C@@H](CN3Cc3ccccc3)Oc3ccccc32)cc1,-51%[44.1 µM]
Cc1ccn2c(C(=O)N3CC[C@@](C)(O)[C@@H](O)C3)nnc2n1,8%
COc1ccc(Nc2cc3c(cn2)CN(CCc2ccccc2)CCN3)cc1OC,10µM*
CC(=O)N1CCC(CC(=O)N2C[C@@H](Oc3cccnc3)C[C@H]2C(=O)N2CCOCC2)CC1,-8%
Cn1cc(S(=O)(=O)c2ccccc2)c(=O)c2cc(F)c(N3CCN(c4ccccc4)CC3)cc21,7.1µM*
CCOC(=O)C[C@@H]1C[C@@H](C(C)C)[C@H](CNC(=O)c2cccnc2)C=C1C,i
CCNC(=O)N1CCCC(c2nn(C)c(=O)n2C2CCCC2)C1 (stereo not given),38%
Cc1nc(N2CCCC2)c2c(C(=O)Nc3cccc(Cl)c3)c(C)oc2n1,i
COc1cc(Cl)ccc1C(=O)NC1CCc2nn(CC3CC3)c(=O)n2CC1 (stereo not given),27%
COCC(=O)NC[C@@H]1C=C(C)[C@H](Cc2nc3ccccc3n2C)C[C@H]1C(C)C,10µM*
CCCN(CC1CCOC1)C(=O)Nc1ccc(Br)c(C)c1 (stereo not given),-14%
O=C(C1CC(=O)N(c2n[nH]c3cccc(F)c23)C1)N1CCSCC1 (stereo not given),-5%

# From PubChem
